Our source for the growth inhibition, inhibition and outcome values is PubChem BioAssay.

A number with no mark means an inactive call. For some of these results: Results with a measured potency or affinity are listed apart. Activity calls are given as the source filed them. Unless noted, no rule for the calls is given here.

The nature of assay [1]: antimalarial activity against Dd2 strain (AID 2302;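 active = growth inhibition above 50% at the single 2 µM test dose, taken to imply half-maximal potency below 2 µM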;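 also: 0% = DMSO untreated growth and 100% = chloroquine plus artemisinin killed control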). To be noted: P. falciparum Dd2 in RBCs, LDH growth readout, 72 h; at 2 µM; hits give high values.
Assay [2] is described as follows: HepG2 cytotoxicity, primary screen, cytotoxicity control for P. falciparum antimalarial project, cell-based, ATP luminescence (AID 2303;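 active = inhibition above 50%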;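 also: 0% = DMSO wells and 100% = digitonin-killed cells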). To be noted: HepG2 viability, 24-48 h, at 10 µM, hits give high values.
Assay [3] addresses L-lactate dehydrogenase (Plasmodium falciparum (isolate CDC / Honduras)) (UniProt Q27743). In words: PfLDH activity inhibition – cell lysate, 3D7 strain, counter-screen for P. falciparum growth inhibition project (AID 2304).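 Also: 0% = vehicle and 100% = reference inhibitor.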 The note with it: P. falciparum 3D7 crude extract, LDH APAD/NBT absorbance; at 2 µM; hits give high values. A general note: Counterscreens check selectivity or assay interference.

A short description of assay [4]: inhibition of 3D7 malaria parasite growth – strain 3D7 (AID 2306).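 Also: 0% = DMSO wells and 100% = chloroquine plus artemisinin control wells.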 To be noted: P. falciparum 3D7 erythrocytic growth, LDH absorbance, 72 h; at 2 µM; hits give high values.
In assay [5] the target is Calcium-dependent protein kinase 1 (Plasmodium falciparum (isolate 3D7)) (UniProt P62344). The assay can be described thus: PfCDPK1 kinase inhibitors, biochemical, TCAMS library (AID 1159585; cut-off not given, nearly all actives have IC50 up to about 0.98 µM;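 also: inhibitors leave more ATP so luminescence rises with inhibition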). The note with it: recombinant PfCDPK1, Kinase-Glo ATP depletion luminescence. For orientation: Kinase-Glo measures the ATP left after a reaction by luminescence.
Chain of Calcium-dependent protein kinase 1 (Plasmodium falciparum (isolate 3D7)) (P62344 whole entry, looked up): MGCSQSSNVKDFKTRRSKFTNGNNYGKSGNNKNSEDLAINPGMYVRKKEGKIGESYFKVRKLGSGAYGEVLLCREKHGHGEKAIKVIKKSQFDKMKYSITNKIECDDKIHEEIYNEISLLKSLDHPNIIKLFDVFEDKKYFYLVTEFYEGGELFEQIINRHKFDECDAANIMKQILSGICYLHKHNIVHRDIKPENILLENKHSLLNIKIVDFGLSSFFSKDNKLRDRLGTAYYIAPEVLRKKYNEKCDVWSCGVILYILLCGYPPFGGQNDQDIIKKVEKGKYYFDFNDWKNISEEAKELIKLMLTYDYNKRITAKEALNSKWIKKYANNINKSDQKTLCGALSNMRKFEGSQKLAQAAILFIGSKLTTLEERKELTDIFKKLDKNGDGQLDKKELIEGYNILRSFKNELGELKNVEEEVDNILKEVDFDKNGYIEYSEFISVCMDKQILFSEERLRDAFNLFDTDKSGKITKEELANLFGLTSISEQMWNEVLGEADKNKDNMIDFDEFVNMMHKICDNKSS
In assay [6] the target is Plasmodium falciparum protein kinase 6 (PK6, PF3D7_1337100) (UniProt Q8IDW1). The assay can be described thus: PfPK6 kinase inhibitors, biochemical, TCAMS library (AID 1159586). The note with it: recombinant PfPK6, Kinase-Glo ATP depletion luminescence.
Chain of Plasmodium falciparum protein kinase 6 (PK6, PF3D7_1337100) (Q8IDW1 1-305): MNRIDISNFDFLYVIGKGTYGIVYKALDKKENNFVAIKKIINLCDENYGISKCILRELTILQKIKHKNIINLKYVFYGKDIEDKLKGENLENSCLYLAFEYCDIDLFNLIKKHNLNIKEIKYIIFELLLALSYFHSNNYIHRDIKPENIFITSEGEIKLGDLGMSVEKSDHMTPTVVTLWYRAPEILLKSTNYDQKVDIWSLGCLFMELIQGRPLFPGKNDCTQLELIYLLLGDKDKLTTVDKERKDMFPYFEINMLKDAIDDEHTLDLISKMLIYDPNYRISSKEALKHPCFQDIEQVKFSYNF
Assay [7] has as its target Protein kinase 7 (PK7), Plasmodium falciparum 3D7 (PF3D7_0213400) (UniProt Q7YTF7). The assay can be described thus: inhibition of Plasmodium PK7 catalytic activity – biochemical, TCAMS antimalarial set, Kinase-Glo luminescence (AID 1159587). The note with it: recombinant PfPK7, Kinase-Glo ATP depletion luminescence.
The target of assay [8] is Calcium-dependent protein kinase 4 (Plasmodium falciparum (isolate 3D7)) (UniProt Q8IBS5). In words: PfCDPK4 kinase inhibitors, biochemical, TCAMS library (AID 1159588; cut-off not given, nearly all actives have IC50 up to about 0.91 µM). To be noted: recombinant PfCDPK4, Kinase-Glo ATP depletion luminescence.
Chain of Calcium-dependent protein kinase 4 (Plasmodium falciparum (isolate 3D7)) (Q8IBS5 whole entry, looked up): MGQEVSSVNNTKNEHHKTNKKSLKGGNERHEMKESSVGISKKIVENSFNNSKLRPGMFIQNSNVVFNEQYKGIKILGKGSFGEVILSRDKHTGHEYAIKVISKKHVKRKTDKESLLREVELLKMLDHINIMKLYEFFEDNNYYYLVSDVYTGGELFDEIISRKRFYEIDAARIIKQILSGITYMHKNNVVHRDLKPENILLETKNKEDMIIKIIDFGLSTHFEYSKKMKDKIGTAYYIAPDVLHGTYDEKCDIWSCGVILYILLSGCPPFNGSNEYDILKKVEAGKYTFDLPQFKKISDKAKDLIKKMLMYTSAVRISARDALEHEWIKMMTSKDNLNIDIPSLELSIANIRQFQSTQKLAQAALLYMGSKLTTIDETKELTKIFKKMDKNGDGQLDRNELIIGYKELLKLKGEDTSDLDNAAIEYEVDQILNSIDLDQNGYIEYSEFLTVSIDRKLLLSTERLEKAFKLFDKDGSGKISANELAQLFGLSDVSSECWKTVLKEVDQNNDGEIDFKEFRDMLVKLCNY

Chain of Protein kinase 7 (PK7), Plasmodium falciparum 3D7 (PF3D7_0213400) (Q7YTF7 1-343): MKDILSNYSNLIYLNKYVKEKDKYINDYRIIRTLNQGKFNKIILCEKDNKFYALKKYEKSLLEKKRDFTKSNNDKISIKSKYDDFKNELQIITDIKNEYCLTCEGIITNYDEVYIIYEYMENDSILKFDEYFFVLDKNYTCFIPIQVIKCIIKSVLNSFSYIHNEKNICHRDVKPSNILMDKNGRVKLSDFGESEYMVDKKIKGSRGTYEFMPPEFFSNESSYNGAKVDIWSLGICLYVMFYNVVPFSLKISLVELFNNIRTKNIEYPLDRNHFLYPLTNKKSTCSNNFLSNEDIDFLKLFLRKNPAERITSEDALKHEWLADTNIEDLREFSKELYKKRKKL
Chain of L-lactate dehydrogenase (Plasmodium falciparum (isolate CDC / Honduras)) (Q27743 whole entry, looked up): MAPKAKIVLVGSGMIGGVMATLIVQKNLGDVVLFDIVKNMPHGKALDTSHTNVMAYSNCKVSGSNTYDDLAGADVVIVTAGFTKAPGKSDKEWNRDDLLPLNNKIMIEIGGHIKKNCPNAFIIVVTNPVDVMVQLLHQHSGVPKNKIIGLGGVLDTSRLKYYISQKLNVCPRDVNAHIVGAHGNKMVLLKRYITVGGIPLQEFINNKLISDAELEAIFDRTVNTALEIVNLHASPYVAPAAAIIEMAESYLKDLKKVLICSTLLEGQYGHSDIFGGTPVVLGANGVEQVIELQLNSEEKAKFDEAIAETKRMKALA

One may read the inhibition as the drop in the measured response relative to a control, in per cent. For `O=C(NCCCCN1CCC(c2ccc3c(c2O)CCCC3)CC1)c1ccc(-c2ccc(Cl)cc2)cc1`, the growth inhibition in assay [1] is 72% (active); in assay [4] it was 98% (active). Further, the inhibition is 97% (active) in assay [2] and 1% in assay [3]. For the same compound, the outcome in assay [5], in assay [6], in assay [7] and in assay [8] was inactive.

As for `CC(C)(C)CCN1CCC(CNC(=O)c2cc(-c3cccc(C(F)(F)F)c3)cs2)C1` (stereo not given), the values for the growth inhibition in assay [1] and in assay [4] were 13% and 93% (active), respectively. The inhibition in assay [2] was 47%; in assay [3], -1%. Besides, the outcome in assay [5], in assay [6], in assay [7] and in assay [8] was inactive.

For `N#Cc1cc([N+](=O)[O-])ccc1-n1nc(-c2cccc(Cl)c2)n(CC2CCCO2)c1=S` (stereo not given), the figures for the growth inhibition in assay [1] and in assay [4] were 89% (active) and 91% (active), respectively. Besides, the inhibition in assay [2] was 0%; in assay [3] it was -2%. Besides, the outcome in assay [5], in assay [6], in assay [7] and in assay [8] was inactive.

Regarding `CC(C)Cc1ccc(N2CCN(CCCCNC(=O)c3ccc(NC(=O)c4ccc(Cl)c(Cl)c4)cc3)CC2)cc1`, the growth inhibition in assay [1] was 25%; in assay [4] it was 94% (active). In addition, the inhibition in assay [2] was 21%; in assay [3], 0%. Further, the outcome in assay [5], in assay [6], in assay [7] and in assay [8] was inactive.

Regarding `Cc1cc(NC(=O)NCCN2CCC(NS(=O)(=O)c3ccc(Br)cc3)C2)c2ccccc2n1` (stereo not given), the growth inhibition in assay [1] was 51% (active); in assay [4], 99% (active). Besides, the inhibition is 9% in assay [2] and 0% in assay [3]. In addition, the outcome in assay [5], in assay [6], in assay [7] and in assay [8] was inactive.

With `CN1CCN(Cc2cccc(-c3cc4nccc(Nc5ccc(Oc6ccccc6)cc5)c4cc3Cl)c2)CC1`, the values for the growth inhibition in assay [1] and in assay [4] were 96% (active) and 101% (active), respectively. Besides, the inhibition in assay [2] is 10%; in assay [3] it was -3%. Moreover, the result in assay [5], in assay [6], in assay [7] and in assay [8] was inactive.

For `CCCCOC(=O)c1ccc(Nc2cc(C)nc3ccc(OC)cc23)cc1`, the growth inhibition in assay [1] is 96% (active); in assay [4], 100% (active). Also, the inhibition in assay [2] was 4%; in assay [3], -5%. Further, the result in assay [5], in assay [6], in assay [7] and in assay [8] was inactive.

As to `CC(=O)N1CCC(C(=O)Nc2ccc(-c3cccc(-c4nc5c(C)cccc5[nH]4)c3)cc2)CC1`, the growth inhibition in assay [1] was 27%; in assay [4] it was 84% (active). In addition, the inhibition in assay [2] is 85% (active); in assay [3], -1%. Moreover, the outcome in assay [5], in assay [6], in assay [7] and in assay [8] was inactive.

`CC[C@H](NC(=O)c1c(N)c(-c2sccc2Cl)nc2ccccc12)c1ccccc1`: the growth inhibition in assay [1] was 92% (active); in assay [4], 99% (active). Further, the inhibition in assay [2] was 0%; in assay [3], -4%. Moreover, the outcome in assay [5], in assay [6], in assay [7] and in assay [8] was inactive.

For `O=C(Nc1cccc(CN2CCCN(Cc3ccc(O)cc3)CC2)c1)c1ccc2ccccc2n1`, the growth inhibition was 22% in assay [1] and 90% (active) in assay [4]. The inhibition in assay [2] was 13%; in assay [3], -1%. Further, the outcome in assay [5], in assay [6], in assay [7] and in assay [8] was inactive.

Take `Cc1c(F)cc(C(=O)NC2CC2)cc1-c1ccc2c(cnn2S(=O)(=O)c2ccc(Cl)s2)c1`: the growth inhibition in assay [1] was 50% (active); in assay [4] it was 81% (active). The figures for the inhibition in assay [2] and in assay [3] were 24% and -4%, respectively. Besides, the result in assay [5], in assay [6], in assay [7] and in assay [8] was inactive.

As to `CN(Cc1cccc(O)c1)C1CCN(c2cc(NC(=O)c3ccc(F)cc3)ccn2)CC1`, the growth inhibition in assay [1] was 9%; in assay [4] it was 94% (active). Also, the inhibition in assay [2] is 24%; in assay [3], -2%. In addition, the outcome in assay [5], in assay [6], in assay [7] and in assay [8] was inactive.

As to `Cc1cc(C)cc(Oc2c(C(F)(F)F)oc3c(CN4CC(C)OC(C)C4)c(O)ccc3c2=O)c1` (stereo not given), the figures for the growth inhibition in assay [1] and in assay [4] were 54% (active) and 89% (active), respectively. Moreover, the inhibition in assay [2] is 5%; in assay [3], 1%. Besides, the result in assay [5], in assay [6], in assay [7] and in assay [8] was inactive.

Take `CCCCNc1c(C(=O)OCC)c(C)nc2c1[nH]c1ccccc12`: the growth inhibition in assay [1] was 58% (active); in assay [4], 100% (active). Moreover, the inhibition in assay [2] is -3%; in assay [3] it was 3%. In addition, the result in assay [5], in assay [6], in assay [7] and in assay [8] was inactive.

`FC(F)(F)c1cc(C(F)(F)F)c2cc(CNCCCNc3nc4ccccc4[nH]3)[nH]c2c1`: the growth inhibition in assay [1] is 99% (active); in assay [4] it was 100% (active). Also, the inhibition in assay [2] was 99% (active); in assay [3] it was 0%. Further, the result in assay [5], in assay [6], in assay [7] and in assay [8] was inactive.

As for `Cc1nc2ccc([N+](=O)[O-])cc2c(=O)n1OCc1ccccc1`, the growth inhibition in assay [1] is -1%; in assay [4], 98% (active). Further, the inhibition in assay [2] was 2%; in assay [3] it was -2%. In addition, the result in assay [5], in assay [6], in assay [7] and in assay [8] was inactive.

Regarding `O=C(N[C@@H](CC1CCCCC1)C(=O)NCc1cccc(C(F)(F)F)c1)c1ccc(O)c(-c2ccc(Cl)c(Cl)c2)c1`, the growth inhibition in assay [1] was 100% (active); in assay [4] it was 98% (active). Further, the values for the inhibition in assay [2] and in assay [3] were -5% and 5%, respectively. Besides, the outcome in assay [5], in assay [6], in assay [7] and in assay [8] was inactive.

`CN(C)CCCOc1c(C(C)(C)C)cc(-c2cc(C(C)(C)C)c(OCCCN(C)C)c(C(C)(C)C)c2)cc1C(C)(C)C`: the values for the growth inhibition in assay [1] and in assay [4] were 99% (active) and 100% (active), respectively. Also, the results for the inhibition in assay [2] and in assay [3] were 25% and 0%, respectively. The result in assay [5], in assay [6], in assay [7] and in assay [8] was inactive.

In the case of `c1cc(-c2ccc(CNCCc3ccncc3)cc2)cc(-c2nc3ccccc3[nH]2)c1`, the growth inhibition in assay [1] was 99% (active); in assay [4], 101% (active). Besides, the inhibition is 41% in assay [2] and -8% in assay [3]. Further, the outcome in assay [5], in assay [6], in assay [7] and in assay [8] was inactive.

With `Nc1ccc(-c2ccc(NC(=O)Nc3cc(C(F)(F)F)ccc3F)cc2)cn1`, the growth inhibition was 39% in assay [1] and 99% (active) in assay [4]. Besides, the inhibition was -6% in assay [2] and -9% in assay [3]. In addition, the outcome in assay [5], in assay [6], in assay [7] and in assay [8] was inactive.
